NALP3 yeast inh – NALP3 inhibition in yeast; 0.39% of 330,000 active; Yeast reconstituted NLRP3/ASC/caspase-1, beta-gal luminescence, 24 h; inhibition, % at 10 µM; AID 2825;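 active = inhibition of 50% or more; inactive = inhibition below 50%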;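 note: plate controls were induced DMSO wells for no effect and uninduced yeast grown without galactose for full effect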
tim10-1 inh – tim10-1 yeast growth inhibition; inhibition, % at 20 µM; 2.2% of 330,000 active; S. cerevisiae tim10-1 ts strain growth, BacTiter-Glo, 24 h; AID 463190;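 active = inhibition of at least 40%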;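 note: mutant grown at 25 °C; 0% = DMSO wells with yeast and 100% = wells holding no yeast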
tim23-1 inh – inhibits growth of tim23-1 mutant yeast; 1.3% of 330,000 active; S. cerevisiae tim23-1 growth, BacTiter-Glo luminescence, 24 h; AID 463212; inhibition, % at 20 µM;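 active = growth inhibition of the mutant yeast at or above 50%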;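 note: temperature-sensitive mutant grown at 25 °C; plate controls were DMSO-treated mutant yeast for no effect and medium wells lacking yeast for full effect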
TIM10 inh – inhibits growth of TIM10 yeast strain. S. cerevisiae TIM10 strain growth, BacTiter-Glo luminescence, 24 h. inhibition, % at 10 µM. 1.4% of 330,000 active;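 active = inhibition of 40% or more at the single tested concentration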;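 note: wild-type TIM10 isogenic control strain grown at permissive 25 °C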
NALP1 yeast inh – NALP1 inhibition | S. cerevisiae NALP1/ASC/caspase-1 growth, X-gal OD620, 72 h | inhibition, % at 10 µM | 0.61% of 280,000 active | AID 2071; in the data active = inhibition mostly above about 24%, no sharp cut-off; inactive = mostly below about 32%
tim10-1 conf – confirmation of tim10-1 mutant yeast growth inhibitors | shares compounds with tim10-1 inh | S. cerevisiae tim10-1 ts strain growth, BacTiter-Glo, 24 h | inhibition, % at 20 µM | 56% of 7,400 active;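 active = inhibition of yeast growth at or above a set limit in either of two repeat tests at 20 µM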;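 note: tim10-1 mutant grown at permissive 25 °C to find synthetic lethal compounds; 0% = DMSO yeast wells and 100% = medium wells without yeast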
Numbers without * were called inactive; . = no result shown. Only some compounds are listed: those with a hit (about 4% of all), similar ones and a draw of the others.

SMILES	NALP3 yeast inh	tim10-1 inh	tim23-1 inh	TIM10 inh	NALP1 yeast inh	tim10-1 conf
CCc1ccc2oc(C(=O)N3CCN(c4ccccc4OC)CC3)cc(=O)c2c1	16	48*	39	12	4	18
COc1cc(/C=C2/CCc3ccccc3C2=O)cc(OC)c1OC	18	41*	42	40	46	29
O=C(O)c1ccc(NCCc2ccc(Cl)cc2)c([N+](=O)[O-])c1	20	4	17	2	3	.
COc1ccc(NC(=O)C2CCCCN2S(=O)(=O)c2ccc(F)cc2)c(OC)c1 (stereo not given)	4	44*	31	34	1	29
COc1c(O)cc2c(c1O)C(=O)CC(c1ccccc1)O2 (stereo not given)	19	28	44	9	-18	.
CCCS/C(N)=N/N=C/c1ccccc1O	25	19	16	15	3	.
CCCNC(=S)N1CCC(NC(=O)c2ccc(C)cc2)CC1	16	7	15	3	-8	.
O=C(NC1=C(Nc2ccc(Cl)cc2)C(=O)c2ccccc2C1=O)c1ccccc1	38	9	10	21	26	.
COc1ccccc1-c1nc(C#N)c(N2CCc3ccccc3C2)o1	20	40*	40	34	22	32*
CCOC(=O)CSc1nnc(-c2cc(OC)c(OC)c(OC)c2)o1	10	4	16	10	1	.
O=C(CCN1C(=O)S/C(=C\c2ccccc2)C1=O)N1CCOCC1	-9	52*	2	25	.	31
CC(C)[C@H](NC(=O)OCc1ccccc1)C(=O)OCC(=O)Nc1ccc(N2CCOCC2)cc1	19	7	4	-1	.	.
Cc1ccc(-n2nc(C)c(C(=O)Nc3cccc(C(=O)NC4CC4)c3)n2)c(C)c1	16	44*	28	15	.	18
O=C(Nn1nnnc1Nc1ccccc1)C12CC3CC(CC(C3)C1)C2	14	9	14	8	10	.
O=C(COC(=O)CCc1ccccc1)NC12CC3CC(CC(C3)C1)C2	-11	43*	32	14	-17	28
O=C(CSc1nc2ccccc2c(=O)n1-c1ccc(F)cc1F)Nc1ccc2c(c1)CCC2	4	32	17	-1	11	.
O=C(NC(=S)Nc1ccccc1Cl)C1CC1	2	30	36	24	25	.
NNc1ccc2c(C(F)(F)F)cc(C(F)(F)F)nc2n1	5	25	24	18	8	.
CC(C)(C)NC(=O)CC1C[C@H](C(=O)N2CCCCC2)[C@@]2(CCc3ccccc3)c3[nH]c4ccccc4c3CCN2C1=O (stereo not given in full)	13	11	15	0	.	.
COc1ccc(Cn2c(C)nnc2-c2cnn(C)c2N)cc1	2	13	4	-16	12	.
COc1ccc(C)cc1NC(=O)c1ccc2c(=O)n3c(nc2c1)CCCCC3	14	41*	36	-2	10	6
Cc1c(C(=O)N2CCOCC2)sc2nc(-c3ccccc3)cn12	6	6	8	-11	-2	.
O=C(O)c1cc(-c2ccc(Cl)cc2)n(-c2ccc(Cl)cc2)n1	19	29	17	4	0	.
Cc1nc(-c2ccc(Cl)cc2)sc1C1(C)CC(c2ccc(C#N)cc2)=NO1 (stereo not given)	33	6	15	-3	.	.
O=C1CCCC/C1=C\Nc1ccc(S(=O)(=O)Nc2cnc3ccccc3n2)cc1	5	10	11	-19	12	.
SMILES	NALP3 yeast inh	tim10-1 inh	tim23-1 inh	TIM10 inh	NALP1 yeast inh	tim10-1 conf
Cc1ccc(-c2cnn(-c3ccccc3)c2N)cc1	14	24	18	-2	12	.
Cc1cc(Nc2ccccc2)n(-c2ccccc2)n1	6	15	-1	-6	10	.
CCOc1cccc2c1OC(c1cc(OC)c(OC)c(OC)c1)N1N=C(c3ccc(C)o3)CC21 (stereo not given)	4	33	18	27	29	.
COc1ccc(S(=O)(=O)n2oc(=O)cc2-c2ccccc2)cc1	-37	43*	14	14	12	20
COc1cccc(C(=O)N2N=C(c3cccc(OC)c3)CC2(O)C(F)(F)F)c1 (stereo not given)	6	40*	35	21	-6	-23
CCOC(=O)c1cnc2c(OC)cccc2c1N1CCN(c2ccccn2)CC1	-1	48*	37	20	36	21
COc1cc(/C=N/N=C2/C(=O)Nc3ccccc32)cc(OC)c1O	-9	44*	43	36	19	52*
CCCc1cc(-c2n[nH]c(=S)n2C(C)c2ccccc2)cs1 (stereo not given)	11	48*	45	14	2	19
CCOC(=O)c1sc(Nc2nc(OC)cc(OC)n2)nc1C	29	33	19	5	15	.
Cc1c(NC(=O)/C(C#N)=C/c2ccc(-c3ccc(Cl)c(Cl)c3)o2)c(=O)n(-c2ccccc2)n1C	21	43*	29	33	25	28*
Cc1cc(C)nc(Sc2ccc([N+](=O)[O-])cc2[N+](=O)[O-])n1	-1	47*	43	9	2	30*
CCOc1ccc(C(NC(=O)CC)c2c(O)ccc3ccccc23)cc1 (stereo not given)	2	26	19	9	-4	.
CC(C)Oc1ccc(C(CC(=O)NCc2ccco2)c2ccccc2)cc1 (stereo not given)	1	40*	20	19	6	11
Cc1ccc(OCCNC(=O)c2cccc(S(=O)(=O)N3CCN(C)CC3)c2)cc1	14	-4	-8	1	.	.
CCCC(=O)C1=C(O)C(C(=O)OC)C(C)(C)CC1=Nc1ccc(N)cc1 (stereo not given)	13	42*	28	17	-3	28
CC1CCCC(NC(=O)C2CCN(S(=O)(=O)N3CCCCC3)CC2)C1C (stereo not given)	-8	9	10	9	47	.
Cc1c(Cl)cccc1NC(=O)CN(C1CCCCC1)S(C)(=O)=O	16	7	11	6	11	.
O=C(Nc1ccccc1)c1cccc(N2C(=O)CCC2=O)c1	-4	16	20	7	15	.
S=c1nc(C2CCCCC2)n(-c2ccccc2)[nH]1	-20	44*	30	34	5	25
COc1cc(NC(=O)COC(=O)CO/N=C(\C)c2ccc3c(c2)OCO3)cc(OC)c1	-14	34	30	14	.	.
CCOc1cc(/C=N/NC(=O)c2nn(C)cc2Br)ccc1OCc1ccccc1	1	8	10	9	21	.
Cc1cc(C)cc(N=C2NC(=O)/C(=C/c3cccs3)S2)c1	18	7	13	13	32	.
N#Cc1nc(-c2ccccc2F)oc1NCc1cccc2c1OCO2	18	52*	47	25	26	-3
CCOC(=O)C1CCCN(C(=O)/C=C/c2ccc(Cl)cc2)C1 (stereo not given)	2	41*	19	-14	-29	18
CC(C)c1ccc(NC(=O)CSc2nc(=O)n(CCCN3CCOCC3)c3c2CCCC3)cc1	6	6	3	6	.	.

Source: PubChem BioAssay
